From PubChem BioAssay

Experiment: small molecules captured by biotinylated probe aFGF2 – biochemical, small-molecule microarray, fluorescence 635/667, stem cell growth factor project, primary screen (AID 1067);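 also: measures binding of biotinylated aFGF2 protein to printed compounds on slides; z-score merges feature fluorescence and signal-to-noise across triplicate slides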
Conditions: higher = more signal

Going from `COc1ccc(COC(=O)NN=C2C[C@@H](O)[C@@H](O)[C@@H]3[C@@H]4C(=O)N(C[C@@H]5CCCO5)C(=O)[C@@H]4CC[C@H]23)cc1` to `COc1ccc(COC(=O)NN=C2C[C@@H](O)[C@@H](O)[C@@H]3[C@@H]4C(=O)N(c5cccc(Oc6ccccc6)c5)C(=O)[C@@H]4CC[C@H]23)cc1`, the composite z-score falls from -0.076 to -0.138.

First: CCOC(=O)[C@H](Cc1ccccc1)NC(=O)CCC1CC(OC(=O)NCCc2ccc(F)cc2)CC2(CCCC(COC(=O)NCCC(C)C)O2)O1 (stereo partly specified)
Second: COC(=O)[C@H](C)NC(=O)CCC1CC(OC(=O)NCCc2ccc(F)cc2)CC2(CCCC(COC(=O)NCc3ccccc3)O2)O1 (stereo partly specified)
The composite z-score of the first is lower: -0.0296 for the first, 0.0002 for the second.

Compared with `COC(=O)CC=C[C@@H](C)[C@@H](C=NOC[C@@H](O)[C@H]1O[C@@H]2OC(C)(C)O[C@@H]2[C@H]1O)OC`, `CC1(C)O[C@H]2OC([C@H](O)CON3C(=O)c4ccccc4C3=O)[C@H](O)[C@H]2O1` (stereo partly specified) is lower in composite z-score: -0.0996 for the first, -0.175 for the second.

Compared with `C[C@]12CCC3c4ccc(OCC5CO5)cc4CCC3C1CC[C@@H]2O` (stereo partly specified), `C=CCOCC1CN2[C@@H](CC[C@@H](C)[C@@H]2c2ccc(Br)cc2)C(=O)O1` (stereo partly specified) is lower in composite z-score: -0.0415 for the first, -0.16 for the second.

Compared with `CCOC(=O)CCN1C(=O)[C@H]2[C@H]3[C@H](O)[C@H](O)CC(=NO[C@@H]4O[C@H](CO)[C@@H](O)[C@H](O)[C@H]4O)[C@@H]3CC[C@H]2C1=O`, `CCOC(=O)CCN1C(=O)[C@H]2[C@H]3[C@H](O)[C@H](O)CC(=NOCC=C(C)CCC=C(C)C)[C@@H]3CC[C@H]2C1=O` is lower in composite z-score: -0.129 for the first, -0.133 for the second.

Compared with `CC(CCN1CCCCc2nc(C)c(C)cc21)=NO[C@H](C)c1cn([C@@H]2COC[C@H]2O)nn1`, `CC(=O)OC[C@H]1O[C@@H](ON=C(C)CCN2CCCCc3nc(C)c(C)cc32)[C@H](OC(C)=O)[C@@H](OC(C)=O)[C@@H]1OC(C)=O` is higher in composite z-score: -0.126 for the first, -0.0801 for the second.

Going from `CC=CC1=C(CO)[C@H](O)[C@H]2O[C@H]2[C@@H]1O` to `CCOC(=O)NN=C1C[C@@H](O)[C@@H](O)[C@@H]2[C@@H]3C(=O)N(CC)C(=O)[C@@H]3CC[C@H]12`, the composite z-score falls from -0.0425 to -0.1.

Compared with `CC(=O)OC[C@H]1O[C@@H](ON=C(C)CCC(=O)OC[C@H]2O[C@H](C#Cc3ccccc3)C=C[C@@H]2Oc2ccc(C)cc2)[C@H](OC(C)=O)[C@@H](OC(C)=O)[C@@H]1OC(C)=O`, `CC(CCC(=O)OC[C@H]1O[C@H](C#Cc2ccccc2)C=C[C@@H]1Oc1ccc(C)cc1)=NO[C@H](C)c1cn([C@@H]2COC[C@H]2O)nn1` is lower in composite z-score: 0.0309 for the first, -0.148 for the second.

First: Cc1cc2c(nc1C)CCCCN2CC(O)CN1CCCc2nc(-c3ccc(Br)cc3)ccc21 (stereo unspecified)
Second: COC(=O)[C@@H]1CC[C@H](C)[C@@H](c2ccc(Br)cc2)N1C[C@@H](O)CN=[N+]=[N-]
The composite z-score of the first is higher: -0.019 for the first, -0.116 for the second.

Compared with `CC(=O)OC[C@H]1O[C@H](CCON=C(C)C)C=C[C@@H]1OC(C)=O`, `CCCNC(=O)OC[C@H]1O[C@H](CCON=C[C@@H](NS(=O)(=O)c2ccc(C)cc2)[C@H](C)C=CCC(=O)OC)C=C[C@@H]1Oc1ccc(OC)cc1` is higher in composite z-score: -0.116 for the first, -0.0425 for the second.

First: CCCC[C@H]1CN2[C@@H](CC[C@@H](C)[C@@H]2c2ccc(Br)cc2)C(=O)O1
Second: O=C1C[C@H](c2ccccc2)[C@H](c2ccc(Br)cc2)O1
The composite z-score of the first is lower: -0.0894 for the first, -0.0761 for the second.

Going from `CCC1=NOC(CCC2CC(OC(=O)NCc3cccc4c3OCO4)CC3(CCCC(COC(=O)NCCc4ccc(Cl)cc4)O3)O2)C1` (stereo unspecified) to `CCOC(=O)[C@H](CC(C)C)NC(=O)CCC1CC(OC(=O)NCc2ccc3c(c2)OCO3)CC2(CCCC(COC(=O)NCc3ccccc3)O2)O1` (stereo partly specified), the composite z-score falls from 0.0388 to -0.0667.

First: COc1ccc(O[C@H]2C=C[C@@H](C#Cc3ccccc3)O[C@@H]2CO)cc1
Second: COc1ccc(O[C@H]2C=C[C@@H](c3ccccc3)O[C@@H]2COC(=O)CCC(C)=NOC[C@@H](O)COCc2ccco2)cc1
The composite z-score of the first is higher: -0.0206 for the first, -0.411 for the second.

Going from `CC(C)CON=C1[C@H]2CCn3c(=O)n(C)c(=O)n3[C@H]2[C@H](O)[C@@H]2O[C@H]12` to `CC(=O)OC[C@H]1O[C@@H](ON=C2[C@H]3CCn4c(=O)n(-c5ccccc5)c(=O)n4[C@H]3[C@H](O)[C@@H]3O[C@H]23)[C@H](OC(C)=O)[C@@H](OC(C)=O)[C@@H]1OC(C)=O`, the composite z-score rises from -0.136 to -0.0787.

Compared with `O=C1[C@H]2[C@H]3[C@H](O)[C@H](O)CC(=NOCc4ccccc4)[C@@H]3CC[C@H]2C(=O)N1c1cccc(Oc2ccccc2)c1`, `O=C(NN=C1C[C@@H](O)[C@@H](O)[C@@H]2[C@@H]3C(=O)N(c4ccc(F)cc4F)C(=O)[C@@H]3CC[C@H]12)OCc1ccccc1` is lower in composite z-score: -0.0579 for the first, -0.152 for the second.

First: O=C1[C@H]2[C@H]3[C@H](O)[C@H](O)CC(=NOC[C@@H](O)COCc4ccco4)[C@@H]3CC[C@H]2C(=O)N1Cc1ccc2c(c1)OCO2
Second: CCN1C(=O)[C@H]2[C@H]3[C@H](O)[C@H](O)CC(=NO[C@@H](C)c4cc(-c5c(C)cc(C)cc5C)no4)[C@@H]3CC[C@H]2C1=O
The composite z-score of the first is lower: -0.292 for the first, -0.0243 for the second.

First: O=C1C2=CC[C@H]3C(=O)N(C4CCCCC4)C(=O)[C@H]3[C@H]2[C@H](O)[C@@H]2O[C@H]12
Second: COC(=O)[C@@H]1CC[C@H](C)[C@@H](c2ccc(C)cc2)N1C(=O)c1ccc(C=NOC[C@H]2O[C@H](c3ccccc3)C=C[C@@H]2Oc2ccc(OC)cc2)cc1
The composite z-score of the first is lower: -0.162 for the first, -0.154 for the second.

Compared with `CCOC(=O)[C@H](Cc1ccccc1)NC(=O)CCC1CC(OC(=O)NCc2ccc3c(c2)OCO3)CC2(CCCC(COC(=O)NCCOc3ccccc3)O2)O1` (stereo partly specified), `CC#CCOCCC=C1c2ccccc2[C@@H](OC)[C@@H]1C` is lower in composite z-score: -0.051 for the first, -0.143 for the second.
